# Where two headings read alike, the source gives them in different places.
# Assays:
# Design in all cases: species or system human, MV4-11 + K-562 + COLO205 + SK-N-BE2 + OVCAR-8
# [1] = system: CSNK1D; conditions: read-out: apparent Kd, n = 1
# [2] = system: CSNK1E; conditions: read-out: apparent Kd, n = 1
# [3] = system: MAPK10; conditions: read-out: apparent Kd; compound concentrations: 100 nM and 1000 nM (sheet 'Samples'), CATDS: 6.3561216633857096E-2; n = 1
# [4] = system: MAPK11; conditions: read-out: apparent Kd; compound concentrations: 100 nM and 1000 nM (sheet 'Samples'), CATDS: 0.18420027460355101; n = 1
# [5] = system: MAPK14; conditions: read-out: apparent Kd, n = 1
# [6] = system: MAPK9; conditions: read-out: apparent Kd; compound concentrations: 100 nM and 1000 nM (sheet 'Samples'), CATDS: 9.6618855435108605E-2; n = 1
# [7] = system: MAPKAPK2; conditions: read-out: apparent Kd, n = 1
# [8] = system: NLK; conditions: read-out: apparent Kd; compound concentrations: 100 nM and 1000 nM (sheet 'Samples'), CATDS: 5.8542673875263601E-2; n = 1
# [9] = system: PRKD2; conditions: read-out: apparent Kd, n = 1
# [10] = system: PRKD3; conditions: read-out: apparent Kd; compound concentrations: 100 nM and 1000 nM (sheet 'Samples'), CATDS: 5.6713144719272697E-2; n = 1
# [11] = system: RIPK2; conditions: read-out: apparent Kd; compound concentrations: 100 nM and 1000 nM (sheet 'Samples'), CATDS: 7.7128877949965702E-2; n = 1
# [12] = system: DDR1; conditions: read-out: apparent Kd, n = 1
# [13] = system: DDR2; conditions: read-out: apparent Kd, n = 1
# [14] = system: PIK3CD; conditions: read-out: apparent Kd; compound concentrations:100 nM and 1000 nM (sheet 'Samples'); n = 1
# [15] = system: DAPK3; conditions: read-out: apparent Kd; compound concentrations:100 nM and 1000 nM (sheet 'Samples'); n = 1
# [16] = system: EGFR; conditions: read-out: apparent Kd; compound concentrations:100 nM and 1000 nM (sheet 'Samples'); n = 1
# [17] = system: HSP90B1; conditions: read-out: apparent Kd; compound concentrations:100 nM and 1000 nM (sheet 'Samples'); n = 1
# [18] = system: IRAK1; conditions: read-out: apparent Kd; compound concentrations:100 nM and 1000 nM (sheet 'Samples'); n = 1
# [19] = system: FLT3; conditions: read-out: apparent Kd, n = 1
# [20] = system: PIK3CA; conditions: read-out: apparent Kd; compound concentrations:100 nM and 1000 nM (sheet 'Samples'); n = 1
# [21] = system: SMC4; conditions: read-out: apparent Kd; compound concentrations:100 nM and 1000 nM (sheet 'Samples'); n = 1
# [22] = system: ZAK; conditions: read-out: apparent Kd; compound concentrations:100 nM and 1000 nM (sheet 'Samples'); n = 1
# [23] = system: PKN3; conditions: read-out: apparent Kd; compound concentrations:100 nM and 1000 nM (sheet 'Samples'); n = 1
# [24] = system: DCTPP1; conditions: read-out: apparent Kd; compound concentrations:100 nM and 1000 nM (sheet 'Samples'); n = 1
# [25] = system: MAPK6; conditions: read-out: apparent Kd; compound concentrations:100 nM and 1000 nM (sheet 'Samples'); n = 1
# [26] = system: NTRK1; conditions: read-out: apparent Kd; compound concentrations:100 nM and 1000 nM (sheet 'Samples'); n = 1
# [27] = system: NUAK1; conditions: read-out: apparent Kd; compound concentrations:100 nM and 1000 nM (sheet 'Samples'); n = 1
# [28] = system: PHKG2; conditions: read-out: apparent Kd; compound concentrations:100 nM and 1000 nM (sheet 'Samples'); n = 1
# [29] = system: FLT4; conditions: read-out: apparent Kd; compound concentrations: 100 nM and 1000 nM (sheet 'Samples'), CATDS: 0.42297219111770701; n = 1
# [30] = system: JAK2; conditions: read-out: apparent Kd; compound concentrations: 100 nM and 1000 nM (sheet 'Samples'), CATDS: 0.17425354278837099; n = 1
# [31] = system: RET; conditions: read-out: apparent Kd; compound concentrations: 100 nM and 1000 nM (sheet 'Samples'), CATDS: 0.369571760306865; n = 1
# [32] = compound concentrations:100 nM and 1000 nM (sheet 'Samples')
smiles,measurement,setting,value
C[C@H](O)CNc1cc(-c2[nH]c3cccnc3c2-c2ccc(F)cc2)ccn1.Cl [RO3206145-001],potency estimated from few doses,"[1]; compound concentrations: 100 nM and 1000 nM (sheet 'Samples'), CATDS: 0.227277196740168",36.6 nM
same,potency estimated from few doses,"[2]; compound concentrations: 100 nM and 1000 nM (sheet 'Samples'), CATDS: 0.13101963616975801",99 nM
same,potency estimated from few doses,[3],1000 nM
same,potency estimated from few doses,[4],51.5 nM
same,potency estimated from few doses,"[5]; compound concentrations: 100 nM and 1000 nM (sheet 'Samples'), CATDS: 0.188780888737105",49.4 nM
same,potency estimated from few doses,[6],211 nM
same,potency estimated from few doses,"[7]; compound concentrations: 100 nM and 1000 nM (sheet 'Samples'), CATDS: 0.128658474948743",103 nM
same,potency estimated from few doses,[8],1550 nM
same,potency estimated from few doses,"[9]; compound concentrations: 100 nM and 1000 nM (sheet 'Samples'), CATDS: 5.9855757256393E-2",1370 nM
same,potency estimated from few doses,[10],1880 nM
same,potency estimated from few doses,[11],441 nM
COC(=O)Nc1nc2cc(Oc3ccc(NC(=O)Nc4cc(F)ccc4F)cc3)ccc2[nH]1.Cl [GW701424A],potency estimated from few doses,[12]; [32],242 nM
same,potency estimated from few doses,[13]; [32],1120 nM
same,potency estimated from few doses,[14],11.2 nM
Cl.O=S1CCN(Cc2ccc(-c3ccc4ncnc(Nc5ccc(OCc6ccccc6)c(F)c5)c4c3)o2)CC1 [GW576924A],potency estimated from few doses,[15],1760 nM
same,potency estimated from few doses,[16],28.8 nM
same,potency estimated from few doses,[17],1100 nM
same,potency estimated from few doses,[18],1540 nM
COC(=O)Nc1nc2cc(Oc3ccc(NC(=O)Nc4cccc(SC)c4)cc3)ccc2[nH]1.Cl [GW697999A],potency estimated from few doses,[12]; [32],194 nM
same,potency estimated from few doses,[13]; [32],618 nM
same,potency estimated from few doses,[19]; [32],332 nM
same,potency estimated from few doses,[20],205 nM
same,potency estimated from few doses,[14],92.1 nM
same,potency estimated from few doses,[21],2010 nM
same,potency estimated from few doses,[22],1910 nM
Cc1cccc2c(-c3ccncc3)c(-c3ccc(F)cc3)nn12.Cl [GW461487A],potency estimated from few doses,[1]; [32],605 nM
same,potency estimated from few doses,[2]; [32],879 nM
same,potency estimated from few doses,"[5]; compound concentrations: 100 nM and 1000 nM (sheet 'Samples'), CATDS: 0.14248163391639501",940 nM
same,potency estimated from few doses,[7]; [32],565 nM
same,potency estimated from few doses,[14],152 nM
same,potency estimated from few doses,[23],1420 nM
COC(=O)Nc1nc2cc(Oc3ccc(NC(=O)Nc4ccccc4)cc3)ccc2[nH]1.Cl [GW694590A],potency estimated from few doses,"[12]; compound concentrations: 100 nM and 1000 nM (sheet 'Samples'), CATDS: 0.58971878257752297",426 nM
same,potency estimated from few doses,"[13]; compound concentrations: 100 nM and 1000 nM (sheet 'Samples'), CATDS: 0.43397569756313797",799 nM
NCC1CNC(=O)c2cc3ccc(C(=O)Nc4cccnc4)cc3n2C1 (stereo not drawn) [BI00614644],potency estimated from few doses,[24],1830 nM
same,potency estimated from few doses,[5]; [32],1320 nM
same,potency estimated from few doses,[25],1330 nM
same,potency estimated from few doses,[26],1520 nM
same,potency estimated from few doses,[27],1090 nM
same,potency estimated from few doses,[28],1110 nM
same,potency estimated from few doses,[9]; [32],950 nM
CN(c1ccc2c(c1)nc(NCc1ccccc1)n2C)c1ccnc(Nc2ccc(CS(C)(=O)=O)cc2)n1.Cl [GW811603A],potency estimated from few doses,"[12]; compound concentrations: 100 nM and 1000 nM (sheet 'Samples'), CATDS: 0.142121036969732",962 nM
same,potency estimated from few doses,"[19]; compound concentrations: 100 nM and 1000 nM (sheet 'Samples'), CATDS: 0.139763894659995",1030 nM
same,potency estimated from few doses,[29],63.4 nM
same,potency estimated from few doses,[30],465 nM
same,potency estimated from few doses,[31],79.9 nM

# — publication PMC11062922 (Nature Chemical Biology, 2023)
